# Bioassay records: PubChem BioAssay, Broad Institute
# Vc quorum ag = induces V. cholerae light production without autoinducers; actives 0.16% (n = 350,000); activation, % at 18.7 µM; V. cholerae BH1578 lux reporter, luminescence, 6 h; in the data active means activation mostly above about 9.7%, no sharp cut-off
# BioA inh = blocks M. tuberculosis BioA enzyme activity. inhibition, % at 9.99 µM. AID 602481. actives 0.096% (n = 360,000). purified M. tuberculosis BioA enzyme, plate reader; in the data active means inhibition above about 40%
# FadD28 binding = M. tuberculosis FadD28 bisubstrate binding inhibition; FadD28 bisubstrate probe binding, fluorescence polarization; inhibition, % at 12.5 µM; actives 0.22% (n = 360,000); AID 588549; in the data active means inhibition above about 8.5%, passing the limit was not always enough
# TcdB GH inh = inhibitors of Clostridioides difficile toxin B glycohydrolase; TcdB glycohydrolase enzymatic assay, plate reader; inhibition, % at 9.99 µM; actives 0.24% (n = 350,000); in the data active means inhibition above about 10%
# Target sequence (P18177 whole entry, looked up): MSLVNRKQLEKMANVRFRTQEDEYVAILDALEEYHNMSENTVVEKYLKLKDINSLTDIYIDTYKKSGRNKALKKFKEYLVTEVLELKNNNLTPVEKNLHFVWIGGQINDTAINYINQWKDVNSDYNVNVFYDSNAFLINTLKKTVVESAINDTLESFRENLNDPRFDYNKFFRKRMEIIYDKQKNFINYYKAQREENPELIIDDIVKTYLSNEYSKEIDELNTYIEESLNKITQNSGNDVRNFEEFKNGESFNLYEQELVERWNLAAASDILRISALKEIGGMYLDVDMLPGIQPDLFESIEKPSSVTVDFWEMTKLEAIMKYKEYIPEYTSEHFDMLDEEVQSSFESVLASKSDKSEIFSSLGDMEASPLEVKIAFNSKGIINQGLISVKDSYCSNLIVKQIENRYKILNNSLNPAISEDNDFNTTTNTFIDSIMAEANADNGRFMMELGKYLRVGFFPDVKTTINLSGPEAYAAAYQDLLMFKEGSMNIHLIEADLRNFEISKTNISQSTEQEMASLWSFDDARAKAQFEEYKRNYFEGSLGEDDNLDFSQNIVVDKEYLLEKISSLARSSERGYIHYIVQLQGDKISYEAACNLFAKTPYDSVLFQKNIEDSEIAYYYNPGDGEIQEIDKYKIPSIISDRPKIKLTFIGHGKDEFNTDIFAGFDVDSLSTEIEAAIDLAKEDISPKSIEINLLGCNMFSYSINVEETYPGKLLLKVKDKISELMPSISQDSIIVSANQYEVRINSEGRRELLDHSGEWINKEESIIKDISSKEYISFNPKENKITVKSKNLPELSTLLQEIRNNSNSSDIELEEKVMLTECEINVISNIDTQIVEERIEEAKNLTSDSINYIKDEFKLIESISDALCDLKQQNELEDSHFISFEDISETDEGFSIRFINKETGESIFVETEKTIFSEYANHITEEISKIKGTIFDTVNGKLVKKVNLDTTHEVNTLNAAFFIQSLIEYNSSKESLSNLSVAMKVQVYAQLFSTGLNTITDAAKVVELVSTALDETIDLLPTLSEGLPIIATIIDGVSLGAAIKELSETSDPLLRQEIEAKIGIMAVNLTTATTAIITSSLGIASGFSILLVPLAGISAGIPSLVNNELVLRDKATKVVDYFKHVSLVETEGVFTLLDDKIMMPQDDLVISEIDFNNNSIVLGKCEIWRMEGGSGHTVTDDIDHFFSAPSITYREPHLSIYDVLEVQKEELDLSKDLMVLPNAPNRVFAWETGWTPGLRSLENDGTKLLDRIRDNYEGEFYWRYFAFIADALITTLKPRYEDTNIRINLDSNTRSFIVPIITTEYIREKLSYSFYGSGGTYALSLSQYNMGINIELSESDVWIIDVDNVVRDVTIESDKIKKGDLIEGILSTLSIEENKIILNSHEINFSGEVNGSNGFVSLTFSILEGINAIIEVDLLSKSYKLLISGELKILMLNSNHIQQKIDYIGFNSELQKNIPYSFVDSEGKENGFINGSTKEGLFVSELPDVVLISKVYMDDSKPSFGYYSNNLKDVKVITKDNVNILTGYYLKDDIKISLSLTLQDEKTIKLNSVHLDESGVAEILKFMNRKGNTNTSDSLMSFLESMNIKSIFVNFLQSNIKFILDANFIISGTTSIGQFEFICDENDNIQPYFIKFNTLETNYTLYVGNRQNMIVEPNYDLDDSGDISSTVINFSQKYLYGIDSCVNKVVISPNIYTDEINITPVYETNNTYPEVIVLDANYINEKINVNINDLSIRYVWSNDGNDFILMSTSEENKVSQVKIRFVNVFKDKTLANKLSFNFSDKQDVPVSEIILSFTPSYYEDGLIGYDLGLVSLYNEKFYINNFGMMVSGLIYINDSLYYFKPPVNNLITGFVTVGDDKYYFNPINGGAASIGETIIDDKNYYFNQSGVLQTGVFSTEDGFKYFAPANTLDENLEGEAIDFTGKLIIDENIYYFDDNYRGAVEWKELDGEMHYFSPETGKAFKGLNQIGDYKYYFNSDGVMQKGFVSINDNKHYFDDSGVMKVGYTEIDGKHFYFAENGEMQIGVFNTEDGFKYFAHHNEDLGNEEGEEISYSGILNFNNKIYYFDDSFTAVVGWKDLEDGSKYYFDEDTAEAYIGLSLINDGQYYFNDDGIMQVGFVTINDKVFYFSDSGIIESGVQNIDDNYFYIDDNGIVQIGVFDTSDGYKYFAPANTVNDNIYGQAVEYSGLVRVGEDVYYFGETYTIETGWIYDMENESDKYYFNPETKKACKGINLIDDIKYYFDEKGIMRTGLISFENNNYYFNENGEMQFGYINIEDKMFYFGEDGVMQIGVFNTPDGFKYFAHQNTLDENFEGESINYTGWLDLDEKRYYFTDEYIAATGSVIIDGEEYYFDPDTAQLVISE
# A number is an active result; i = inactive; ? = inconclusive; nt = no result given; ! = a repeat was not active. The list is not random: actives were taken first. Their share in the collection is about 0.54%.
SMILES,Vc quorum ag,BioA inh,FadD28 binding,TcdB GH inh
C=CC[C@@]1(C(=O)NCCCOC)N=C(c2ccc(OCCCO)cc2)O[C@@H]1c1ccccc1,nt,i,nt,i
CC(=O)c1cccc(NC(=O)NC2CCCCCCC2)c1,i,i,15,i
C[C@@H]1CN([C@@H](C)CO)C(=O)c2cccc(N(C)C)c2O[C@H]1CN(C)C(=O)Nc1ccc(C(F)(F)F)cc1,nt,i,nt,i
COc1ccccc1-n1c(SCC(=O)N(C)C2CCS(=O)(=O)C2)nc2ccccc2c1=O (configuration not stated),i,?,i,nt
Cc1ccc(C(=O)N/N=C/c2ccoc2)cc1C,i,49,i,i
S=C(N/N=C/c1ccc2ncccc2c1)Nc1cccnc1,i,nt,i,i
CC(=O)Nc1ccccc1O,i,i,i,20
C[C@H](CO)N1C[C@H](C)[C@H](CN(C)C(=O)CN(C)C)Oc2ncc(-c3ccc(C(=O)N(C)C)cc3)cc2C1=O,nt,i,nt,i
CN(C)C(=O)[C@H]1[C@H](CO)[C@H]2Cn3c(ccc(C4=CCCCC4)c3=O)[C@@H]1N2Cc1ccccc1F,nt,i,nt,nt
COc1ccc(C(CNC(=O)c2oc3ccc(Br)cc3c2C)N2CCCCC2)cc1 (configuration not stated),i,i,i,i
COc1cc2cc3c(N)c(C(=O)NCc4ccco4)sc3nc2cc1OC,i,i,i,nt
C[C@@H]1CN([C@H](C)CO)C(=O)c2cc(NC(=O)CCCN(C)C)ccc2O[C@@H]1CN(C)CC1CCCCC1,nt,i,nt,i
O=C(Nc1ccccc1F)N1C[C@@H]2N[C@H](C1)C2c1ccc(-c2cccc(F)c2)cc1 (some centres not stated),nt,nt,nt,24!
CN(C)c1ccc(/C=C2\C(=O)NC(=O)N(Cc3ccc(F)cc3)C2=O)cc1,i,i,i,i
CCN1CCN(C(=O)c2ccc(COc3cccc(Cl)c3)o2)CC1,i,i,i,i
COCC(=O)N1C[C@H](C)[C@H](OC)CN(C)C(=O)c2cc(NC(=O)c3cnccn3)ccc2OC[C@H]1C,nt,i,nt,i
Cc1ccc(/C=C/C(=O)C2C(=O)c3ccccc3C2=O)cc1,i,nt,11.0,i
C[C@H](CO)N1C[C@H](C)[C@@H](CN(C)CC2CC2)Oc2ccc(N(C)C)cc2CC1=O,nt,i,nt,i
C[C@H]1CN([C@@H](C)CO)C(=O)Cc2cc(NC(=O)Cn3cnnn3)ccc2O[C@H]1CN(C)Cc1ccccc1,nt,i,nt,i
COc1ccc(C(=O)/C=C/c2ccc(O)cc2)c2c1CC(O)C(C)(C)O2 (configuration not stated),i,i,i,23
CCN(CC)c1ccc(/C=C(\C#N)C(=O)c2ccc(Br)cc2)cc1,i,nt,27.8,nt
CCCNC(=O)N(C)C[C@H]1N[C@@H](CO)[C@@H]1c1ccc(C2=CCCCC2)cc1,nt,i,nt,nt
Cc1ccc2c(C)c3ccc4ccccc4c3c[n+]2c1,nt,nt,i,11
CSc1ncccc1C(=O)N1CCN(S(=O)(=O)c2cc(C)ccc2C)CC1,i,i,i,i
O=C(NN1C(=O)/C(=C/C=C/c2ccco2)SC1=S)c1ccccc1O,i,i,58,i
SMILES,Vc quorum ag,BioA inh,FadD28 binding,TcdB GH inh
CC(=O)Nc1ccc(C=NNc2ccc(S(=O)(=O)Nc3ccccc3C(=O)O)cc2[N+](=O)[O-])cc1,i,i,28,i
O=C(COC(=O)c1ccccc1SCC(=O)N1CCCC1)NC1CCCCC1,i,i,i,i
COc1cc(/C=C2\SC(=S)N(NC(=O)c3cccc(O)c3)C2=O)ccc1O,i,i,13,i
COc1ccc(-c2cn[nH]c2-c2ccc(O)cc2O)cc1,i,i,i,15
CCC(=O)N1CC[C@@H]2[C@H]1c1cc(-c3ccccc3)ccc1N(C)[C@H]2CO,nt,i,nt,11.5
CN(C)c1ccc2c(c1)[C@@H]1C[C@@H](CC(=O)NCc3cc(F)ccc3F)O[C@@H](CO)[C@@H]1O2,nt,i,nt,i
Cc1ccc(S(=O)(=O)Oc2cccc(/C=N/n3cnnc3)c2)cc1,i,nt,i,10.5
Cc1cccc(NC(=O)CN2C(=O)N/C(=C\c3cccn3-c3cccc(C(=O)O)c3)C2=O)c1,i,nt,18,i
CC(=O)Nc1ccc(/C=N/NC(=O)CNS(=O)(=O)c2ccccc2)cc1,i,nt,i,i
Cc1cccc(NC(=O)CN2C(=O)N/C(=C/c3cc(C)n(-c4cccnc4)c3C)C2=O)c1,i,nt,28,i
O=C(O)CCCN1C(=O)/C(=C\C(Cl)=C\c2ccccc2)SC1=S,i,i,9.3,i
Cc1cc2oc(=O)cc(-c3ccccc3)c2c(C)c1-c1ccc(CO)cc1,i,i,i,i
CC(/C=N/n1c(-c2ccncc2)n[nH]c1=S)=C\c1ccco1,i,i,i,19.5
NS(=O)(=O)c1ccc(Nc2nc(-c3ccc(F)cc3)cs2)cc1,i,i,i,i
O=C(O)c1cc(-c2ccc(/C=N/Nc3ccc(Cl)cc3)o2)ccc1Cl,i,i,14.7,nt
CC1(C(=O)NCc2ccccc2)Cc2c(-c3cccc(C(N)=O)c3)ccnc2O1 (configuration not stated),i,i,i,i
O=C1C(=Cc2ccco2)CCC1=Cc1ccco1,i,i,13,i
COc1cc(/C=N/n2c(C)nnc2C)cc(OC)c1OC,i,i,i,nt
CN1C(=O)NC(c2ccc(O)cc2)C2=C1CN(c1ccc(O)cc1)C2=O (configuration not stated),i,nt,i,18.6
CC(C)CC#Cc1ccc2c(c1)O[C@H](CN(C)C)[C@@H](C)CN([C@@H](C)CO)S2(=O)=O,nt,i,nt,i
COc1ccc(CN(C)C[C@@H]2Oc3c(NS(=O)(=O)c4ccc(Cl)cc4)cccc3C(=O)N([C@@H](C)CO)C[C@H]2C)cc1,nt,i,nt,i
O=C1c2cc(O)cc(O)c2C(=O)c2c1cc(O)c([C@@H](CO)CCO)c2O,i,i,20,i
Cc1[nH]c(-c2ccc(F)cc2)cc1C(=O)N1CCN(c2ccccc2)CC1,i,i,i,21
N#Cc1ccc(C(=O)N/N=C/c2cn(CC(=O)O)c3ccccc23)c(F)c1,i,nt,i,12
Cc1ccc(C)c2nc(Cl)c(C3NC(=O)c4ccccc4N3)cc12 (configuration not stated),i,nt,i,10
SMILES,Vc quorum ag,BioA inh,FadD28 binding,TcdB GH inh
c1ccc(OCCSc2nnc3sc4ccccc4n23)cc1,i,i,i,12
O=C(c1ccc(NS(=O)(=O)c2ccc(F)cc2)cc1)N1CCN(c2ccccc2O)CC1,i,i,i,i
O=S(=O)(N[C@H]1CC[C@@H](CCn2cc(-c3ccccn3)nn2)O[C@H]1CO)c1cccc(F)c1,nt,i,nt,i
CO[C@H]1CN(C)C(=O)c2ccc(NC(=O)c3cc(C)on3)cc2OC[C@H](C)N(C(C)=O)C[C@@H]1C,nt,nt,nt,i
COc1cc2ccccc2cc1C(=O)N/N=C/c1cccs1,i,i,i,12.6
O=[N+]([O-])c1ccccc1NS(=O)(=O)c1ccccc1,i,i,i,i
CN(C)CCNc1ccc(CO)c2sc3ccc(O)cc3c(=O)c12,i,nt,i,25
CCc1ccccc1NC(=O)CN(C)C(=O)CSc1nnc(Nc2cccc(C)c2C)s1,i,i,29,nt
COC(=O)c1ccc(CSc2nnnn2C)o1,i,i,i,nt
CO[C@H]1CN(C)C(=O)c2cc(NC(=O)c3cc(C)on3)ccc2OC[C@@H](C)NC[C@@H]1C,nt,i,nt,nt
COC(=O)N/N=C/c1cccs1,i,nt,i,i
